Screen size: about 52,000 compounds; about 4,300 (8.3%) were called active. No stated cut-off is given here; in the data, active means survival mostly below about 52% (no sharp cut-off); inactive means mostly above about 56%. This excerpt belongs to a sample that is enriched for actives.
What follows are molecules tested on DeltatarO mutant (assay: S. aureus survival, RN4220 and DeltatarO strains – OD600, teichoic acid synthesis inhibitors, primary screen (AID 463173)). Settings: S. aureus RN4220 wild type/DeltatarO growth, OD600, 18 h, active compounds read low, screened at 18.75 µg/mL (by protocol).
In the case of COc1cccc(-c2nc(S(=O)(=O)c3ccc(C)cc3)c(N3CCCCC3)o2)c1, the survival is reported as 47% (inactive).
COc1ccccc1C(=O)Nc1cc2c(cc1N1CCCCC1)n(C)c(=O)n2C was tested, and the survival was 78% (inactive).
With Cn1nc(C(=O)Nc2ccc(F)c(Cl)c2)c2c1-c1ccccc1S(=O)(=O)C2 the survival was 90% (inactive).
In the case of Cc1ccc(C(=O)n2nc(C)c(S(=O)(=O)N3CCCCCC3)c2C)cc1, the survival is reported as 91% (inactive).
In the case of CCOc1ccc(NCc2cccn2-c2nnc(N3CCC(C(=O)NCc4cccc(OC)c4)CC3)s2)cc1, the survival is reported as 80% (inactive).
With CCCOc1ccc(-c2nc(SC)[nH]c(=O)c2C#N)cc1OC the survival was 79% (inactive).
In the case of COc1ccc2c(CNCc3ccc(Cl)cc3)c(C(=O)O)n(Cc3ccccc3C)c2c1, the survival is reported as 97% (inactive).
In the case of CCCCCNC(=O)c1cc2c(=O)n3ccccc3nc2n1C, the survival is reported as 54% (inactive).
For CCOC(=O)c1csc2c1CCC/C2=N/OC(C)=O, the survival was 86% (inactive).
Cc1cccc(CSc2ccc(-c3cccs3)nn2)c1 was tested, and the survival was 79% (inactive).
COC(=O)c1sc(-c2ccccc2)cc1NC(=O)c1cccc(F)c1 was tested, and the survival was 94% (inactive).
CN(C)CCCN(C(=O)c1ccc(Br)s1)c1nc2ccc(F)cc2s1 was tested, and the survival was -5% (active).
For Cn1c(NCCN)nc2c1c(=O)n(Cc1ccccc1)c(=O)n2C, the survival was 50% (inactive).
In the case of Cc1ccc(NC(=O)CSc2nnc3scc(-c4ccccc4)n23)cc1, the survival is reported as 15% (active).
In the case of CCOC(=O)c1c(C)c(C(=O)NCCc2ccc(OC)cc2)c(C)n1C, the survival is reported as 99% (inactive).
For COC(=O)c1ccc(NC(=O)CSc2nc3ccc(OC)cc3[nH]2)cc1, the survival was 184% (inactive).
With Cc1cccc(NC(=O)Cn2c(SCC(=O)NCc3ccccc3)nc3ccccc32)c1C the survival was 119% (inactive).
In the case of CCOc1ccc(NC(=O)c2cnc(Nc3ccccc3OC)c3ccccc23)cc1, the survival is reported as 50% (inactive).
In the case of CC(C)(C)C1CCc2nc(NC(=O)c3ccc([N+](=O)[O-])cc3)sc2C1 (centres undefined), the survival is reported as 95% (inactive).
With Cc1ccccc1NC(=O)CSc1nc(-c2cccs2)nc2cc(=O)[nH]n12 the survival was 93% (inactive).
With CCOc1ccccc1CN1CCc2nc(N3CCN(C)CC3)ncc2C1 the survival was -2% (active).
In the case of O=C(CN1CCN(c2ncccn2)CC1)N(Cc1ccccc1)c1ccc(F)cc1, the survival is reported as 78% (inactive).
Cc1ccccc1Cn1c(CN2CCN(c3cc(Cl)ccc3C)CC2)nc2c1c(=O)[nH]c(=O)n2C was tested, and the survival was 106% (inactive).
With Oc1ccccc1Nc1nc(-c2ccccc2)c2cc(Cl)ccc2n1 the survival was 71% (inactive).
With COc1cc(C(CC(=O)Nc2ccc(C)c(F)c2)N2Cc3ccccc3C2=O)cc(OC)c1OC (centres undefined) the survival was 93% (inactive).
For Cc1c(C(=O)N(C)C)sc2c1c(=O)n(-c1ccccc1C(F)(F)F)c(=O)n2Cc1cccc(F)c1, the survival was 78% (inactive).
For Cc1ccc(-n2nc(C)c3nc(CCC(=O)Nc4cccc(F)c4)c(=O)n(C)c32)cc1, the survival was -5% (active).
In the case of CCOc1ccc(CNC(=O)C2CCN(C(=O)N3CC(CC)Oc4ccc(C)cc43)CC2)cc1OC (centres undefined), the survival is reported as 77% (inactive).
In the case of CCOC(=O)c1cc(-c2ccc(C)cc2)n(CC(=O)Nc2ccc(OC)cc2OC)c1C, the survival is reported as 97% (inactive).
For Cc1cccc(-c2noc(CNC(=O)c3ccc(C)cc3C)n2)c1, the survival was 37% (active).
In the case of CC1CCCCN1CCCNC(=O)c1ccc2c(c1)sc1nc(-c3ccc(F)cc3)cn12 (centres undefined), the survival is reported as 29% (active).
C=CCN(C(=O)c1ccc2c(c1)nnn2C)c1ccccc1 was tested, and the survival was 97% (inactive).
COc1ccc(C(=O)NNc2ncnc3c2cnn3-c2ccccc2)cc1 was tested, and the survival was 92% (inactive).
With CCCCc1ccc(Nc2ncnc3c2cnn3-c2ccc(C)cc2)cc1 the survival was 17% (active).
For CCOC(=O)c1sc(NC(=O)C(C)Oc2ccc(OC)cc2)c(C(=O)OCC)c1C (centres undefined), the survival was 73% (inactive).
Cc1cccc(N2CCN(S(=O)(=O)c3c(C)[nH]c(=O)[nH]c3=O)CC2)c1C was tested, and the survival was 84% (inactive).
For CCn1cc(/C=C(\NC(=O)c2ccc(OC)cc2)C(=O)NCCCn2ccnc2)c2ccccc21, the survival was 108% (inactive).
Cc1cccc(Cn2ccn(Cc3ccc(Cl)cc3)c(=O)c2=O)c1 was tested, and the survival was 121% (inactive).
In the case of O=C(Cn1c(=O)c(C(F)(F)F)nc2ccccc21)Nc1cccc(Br)c1, the survival is reported as 99% (inactive).
For Cc1ccc(-n2c(-c3cccc(C)c3)nc3c(cnn3-c3ccccc3)c2=O)cc1, the survival was 19% (active).
For CCc1ccccc1NC(=O)Cn1nnc(C(=O)NCc2cccs2)c1N, the survival was 94% (inactive).
In the case of O=C(Nc1c(Cl)cccc1Cl)c1cccc2c1C(=O)N(C1CCCCC1)C2, the survival is reported as 78% (inactive).
For O=C(Cc1ccccc1)Nc1sc2c(c1C(=O)Nc1ccccc1Cl)CCCCC2, the survival was 47% (inactive).
With CC(C)c1nc2ccc(C(=O)NCc3ccc(F)cc3)cc2o1 the survival was 78% (inactive).
COC(=O)c1ccc(C(=O)OC)c(NC(=O)c2cnn3c(C(F)F)cc(-c4ccc(C)cc4)nc23)c1 was tested, and the survival was 60% (inactive).
For CCOC(=O)C1CCN(S(=O)(=O)c2cc3c4c(c2)C(C)C(=O)N4CCC3)CC1 (centres undefined), the survival was 98% (inactive).
In the case of COc1cc(C2c3c(-c4c(C)cc(C)cc4O)n[nH]c3C(=O)N2CCCOC(C)C)cc(OC)c1OC (centres undefined), the survival is reported as 86% (inactive).
With COc1ccc(NC(=O)c2c(N)c(C(=O)c3ccc(C)cc3)n3ccccc23)cc1OC the survival was 82% (inactive).
In the case of CC(C)COc1ccc(C(=O)N(Cc2ccc(N(C)C)cc2)Cc2ccco2)cc1, the survival is reported as 71% (inactive).
In the case of Cc1cccc2sc(N3CCN(C(=O)CS(=O)(=O)c4ccc(F)cc4)CC3)nc12, the survival is reported as 102% (inactive).
For COc1cc(NC(=O)Cn2c(=O)n(CC3CCCO3)c(=O)c3cc(OC)c(OC)cc32)cc(OC)c1 (centres undefined), the survival was 94% (inactive).
Cc1ccc(S(=O)(=O)N(CC(=O)NCCc2ccc(Cl)cc2)c2ccccc2C)cc1 was tested, and the survival was 49% (active).
In the case of CCOc1ccccc1N(CC)C(=O)c1noc2c1COc1ccc(C)cc1-2, the survival is reported as 67% (inactive).
In the case of CCOc1cccc(OCCCn2c(-c3ccc(Br)cc3)nc3ccccc3c2=O)c1, the survival is reported as 64% (inactive).
For Cc1cccc(NC(=O)C2CCCN(c3nnc(-n4c(C)ccc4C)s3)C2)c1C (centres undefined), the survival was 75% (inactive).
For COc1ccc(CNC(=O)CCCCCn2c(=O)[nH]c3ccccc3c2=O)cc1, the survival was 86% (inactive).
For Cc1ccc(-c2ccc(CCC(=O)O)n2-c2ccc(C(N)=O)cc2)cc1, the survival was 60% (inactive).
Cc1nn(CC(=O)Nc2ccccc2F)c(=O)c2c(C)n(-c3ccc(Cl)cc3)nc12 was tested, and the survival was 102% (inactive).
For CCCOC(=O)c1cccc(Nc2nc(CCC)cc(=O)[nH]2)c1, the survival was 10% (active).
In the case of CC1CCC(NC(=O)c2ccc3c(c2)N(Cc2cccc(Cl)c2)C(=O)c2ccccc2S3=O)CC1 (centres undefined), the survival is reported as 25% (active).
In the case of O=C(NCCCN=C1NS(=O)(=O)c2ccccc21)c1ccncc1, the survival is reported as 85% (inactive).
With Cc1nc2nc(C)c(NS(=O)(=O)c3ccc(CC(C)C)cc3)c(=O)n2[nH]1 the survival was 89% (inactive).
CCc1ccccc1N1CC(c2nc3ccccc3n2CCCCOc2ccccc2)CC1=O (centres undefined) was tested, and the survival was 54% (inactive).
With COc1ccc(S(=O)(=O)N(CCc2ccccc2)CC(N)=O)cc1 the survival was 88% (inactive).
For COc1ccc(CCN=C(N)Nc2nc(C)cc(C)n2)cc1, the survival was 39% (active).
In the case of CC1CCN(S(=O)(=O)c2nnc(NC(=O)c3cccc(Br)c3)s2)CC1, the survival is reported as 31% (active).
With CCn1cc(C(=O)O)c(=O)c2cc(F)c(N3CCN(C(=O)c4ccccc4F)CC3)cc21 the survival was 3% (active).
Cc1ccc(CNC(=O)CCS(=O)(=O)c2cc3c4c(c2)CCN4C(=O)CC3)cc1 was tested, and the survival was 67% (inactive).
With CCSc1ncc(Cl)c(C(=O)N(Cc2ccc(N(C)C)cc2)Cc2ccco2)n1 the survival was 104% (inactive).
With Cc1ccc(-c2nc(S(=O)(=O)c3ccc(C)cc3)c(SCC(=O)NC3CCCCC3)o2)cc1 the survival was 51% (inactive).
For COc1ccc(-n2ccnc(NCc3cccs3)c2=O)cc1OC, the survival was 85% (inactive).
In the case of COc1cccc(NS(=O)(=O)c2ccc3[nH]cc(C(=O)NC(C)c4ccccc4)c(=O)c3c2)c1 (centres undefined), the survival is reported as 37% (active).
In the case of Cc1nn2c(=O)cc(COC(=O)c3cccs3)nc2s1, the survival is reported as 89% (inactive).
With CCOc1ccc(CCNC(=O)c2ccc(C)c(-n3c(C)nc4cccnc43)c2)cc1OCC the survival was 101% (inactive).
With Cc1nnc(SCc2ccccc2Cl)c2cc3occc3n12 the survival was 74% (inactive).
For Cc1cc(C)n(-c2n[nH]c(=S)c3ccccc23)n1, the survival was 81% (inactive).
Nc1nc(=S)[nH]c2c1C1(CCCC1)Cc1ccccc1-2 was tested, and the survival was 99% (inactive).
COc1ccc(C2C(C(=O)Nc3ccc(C)cc3C)=C(C)Nc3nc(SCc4cccc(C)c4)nn32)c(OC)c1 (centres undefined) was tested, and the survival was 164% (inactive).
For COc1ccc(C(=O)NC(c2ccc(Cl)cc2)c2cc(Cl)c3cccnc3c2O)cc1 (centres undefined), the survival was 88% (inactive).
CCOc1ccc(CC(=O)NCC(c2cccs2)S(=O)(=O)c2ccc(F)c(C)c2)cc1 (centres undefined) was tested, and the survival was 67% (inactive).
CC1=C(C(=O)Nc2cccc(C(F)(F)F)c2)C2(CCN(C(C)C)CC2)OC1=O was tested, and the survival was 84% (inactive).
In the case of COc1ccc(-c2ccc(NS(=O)(=O)c3ccc(F)c(C(F)(F)F)c3)cc2)nn1, the survival is reported as 117% (inactive).
With O=C(Nc1ccc2oc(-c3cccnc3)nc2c1)c1ccc(-c2ccccc2)o1 the survival was 45% (active).
O=C(NC1CC(=O)N(c2cccc(F)c2)C1)c1ccc(S(=O)(=O)N2CCOCC2)cc1 (centres undefined) was tested, and the survival was 76% (inactive).
With Cc1c(C2=CCN(S(=O)(=O)c3cccc(Cl)c3)CC2)c2ccccc2n1CC(=O)N1CCCC1 the survival was 75% (inactive).
For Cn1cc(S(=O)(=O)c2cccc(Cl)c2)c(=O)c2cc(F)c(N3CCN(c4ccccc4)CC3)cc21, the survival was 6% (active).
For CC(=O)N1CCc2cc(S(=O)(=O)C(C)CC(=O)Nc3ccc(Br)c(C)c3)ccc21 (centres undefined), the survival was -5% (active).
For COC(=O)c1cccc2c1NC(c1cccnc1)C1CC=CC21 (centres undefined), the survival was 101% (inactive).
CCc1ccc(OCC(=O)Nc2ccc3c(c2)c2ccccc2n3CC)c(Br)c1 was tested, and the survival was 6% (active).

Source: PubChem BioAssay AID463173 (ICCB-Longwood Screening Facility, Harvard Medical School, 2010)
